PTPN22 inh 2: PTPN22 phosphatase inhibitors, primary screen, biochemical, DiFMUP fluorescence, 2 µM. Tyrosine-protein phosphatase non-receptor type 22 (Homo sapiens), Q9Y2R2. recombinant LYP catalytic domain. inhibition, % at 2 µM. 0.21% of 96,000 active. AID 640, 2007;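 active = inhibition at 2 µM at or above a set limit, the screen mean plus 3 SD, cut at about 24% in these data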;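 note: 0% = DMSO with enzyme and 100% = enzyme fully blocked by orthovanadate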
Target sequence (Q9Y2R2 whole entry, looked up, the tested form may be a part): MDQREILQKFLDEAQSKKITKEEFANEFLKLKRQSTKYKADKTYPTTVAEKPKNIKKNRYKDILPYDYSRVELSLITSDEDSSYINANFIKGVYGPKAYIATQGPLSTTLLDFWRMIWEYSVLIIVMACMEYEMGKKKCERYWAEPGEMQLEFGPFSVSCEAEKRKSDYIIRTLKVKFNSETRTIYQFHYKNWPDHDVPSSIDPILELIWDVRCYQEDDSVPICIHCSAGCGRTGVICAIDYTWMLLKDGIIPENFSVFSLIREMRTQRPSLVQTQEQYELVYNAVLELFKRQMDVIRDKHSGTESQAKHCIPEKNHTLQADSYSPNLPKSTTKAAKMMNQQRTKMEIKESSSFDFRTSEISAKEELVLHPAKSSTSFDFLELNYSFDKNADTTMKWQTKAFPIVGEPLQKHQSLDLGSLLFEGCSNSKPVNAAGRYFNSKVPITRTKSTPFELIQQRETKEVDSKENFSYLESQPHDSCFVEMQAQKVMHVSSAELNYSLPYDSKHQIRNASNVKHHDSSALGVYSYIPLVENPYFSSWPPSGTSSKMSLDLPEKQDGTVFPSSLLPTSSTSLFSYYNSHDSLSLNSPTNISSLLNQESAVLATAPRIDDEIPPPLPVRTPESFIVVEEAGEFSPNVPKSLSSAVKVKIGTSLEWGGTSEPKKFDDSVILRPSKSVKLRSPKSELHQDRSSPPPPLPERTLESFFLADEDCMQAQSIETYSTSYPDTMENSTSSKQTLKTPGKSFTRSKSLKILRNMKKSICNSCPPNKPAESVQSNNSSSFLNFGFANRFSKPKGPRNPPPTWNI
PTPN22 act: LYP phosphatase activators, primary screen, biochemical, DiFMUP fluorescence, 2 µM | Tyrosine-protein phosphatase non-receptor type 22 (Homo sapiens), Q9Y2R2 | activation, % at 2 µM | 0.11% of 96,000 active | recombinant LYP; 0 = plate median, 100 = signal doubled;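 active = activation at 2 µM above a set limit, the mean plus 5 SD, cut at about 37% in these data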
Measles CPE: compounds protecting cells from measles virus cytopathic effect, primary screen, measles RdRp inhibitor project, single point, MLSMR library, absorbance. AID 841, 2007. protection (pct of control), % at 4 µM. 1.5% of 140,000 active. Measles virus-infected cells, CPE protection; in the data active = protection mostly above about 24%, no sharp cut-off; inactive = mostly below about 26%
Numbers without * were called inactive; · = no result shown. A selection: hits, their analogues and other compounds. The true share with any hit is near 1.7%.

SMILES	PTPN22 inh 2	PTPN22 act	Measles CPE
CS/C(=N\N(C)C(N)=O)c1ccccc1	·	·	11
CCC(=O)c1ccc(OCC(O)CN(CCc2ccccc2)Cc2ccccc2)cc1 (stereo not given)	2	0	6
Cc1cccc(OCCN2CSC(=S)N(C)C2)c1	-5	2	4
COc1ccc(-n2nnnc2-c2ccccc2)cc1	0	1	3
Cc1ccc(-n2nnnc2/C=C\Nc2cc(C)on2)cc1	·	·	2
CCCCCn1c(Sc2ncccn2)nc2c1c(=O)[nH]c(=O)n2C	13	-13	38*
Cc1cc(NC(=O)c2cn(C3CCCCC3)c(=O)c3c2c2ccccc2n3C)no1	-9	9	14
Cc1ccc(SCC(=O)Nc2ccccc2C(=O)N2CCOCC2)cc1	·	·	5
O=C1N=C(N2CCN(c3ccccc3)CC2)S/C1=C\c1cn[nH]c1-c1ccccc1	·	·	29*
Cc1[nH]c(=O)[nH]c(=O)c1NC(=O)c1cccs1	-12	11	25*
CCCCn1c(NCc2ccccc2NS(=O)(=O)c2ccc(C)cc2)nc2ccccc21	16	-12	4
c1ccc(C2CC3CC(c4ccccc4)N2O3)cc1 (stereo not given)	14	-15	26
COc1ccc2c(c1)Cc1sc(NC(C)=O)nc1-2	-2	-2	38*
Cc1cc(/C=N/n2cnnc2)c(C)n1-c1ccc(OCc2ccc(Cl)cc2)cc1	5	-3	48*
CCc1ccc(NC(=O)CN2CCc3ccccc3C2)cc1	4	-3	5
Nn1c(SCC(=O)NC2CCCCC2)nnc1-c1ccccc1	3	-4	4
CCOC(=O)/C=C1\SCC(=O)N1CC(=O)Nc1ccc2c(c1)CCC2	-2	0	7
O=C1CC(=O)N(Cc2ccco2)C(=O)N1	·	·	8
NC(=O)C1CCN(C(c2ccccc2Cl)c2nnnn2CC2CCCO2)CC1 (stereo not given)	29*	-29	4
Cc1ccc(Nc2nc(N3CCOCC3)c3ccccc3n2)cc1	0	-1	1
Cc1ccc(-n2c(SCC(N)=O)nnc2-c2ccccn2)cc1C	10	-7	4
COc1ccc(-n2ncc3c(=O)n(CC(=O)Nc4ccc(S(=O)(=O)N5CCOCC5)cc4)cnc32)cc1	·	·	60*
O=C(C1CCCN(S(=O)(=O)c2cccc3nonc23)C1)N1CCN(c2ccccc2)CC1 (stereo not given)	8	-5	16
CCSc1ncnc2c1sc1nc(-c3ccco3)c3c(c12)CC(C)(C)OC3	9	-8	6
CCOC(=O)Cc1csc(NC(=S)NC(=O)c2ccc([N+](=O)[O-])cc2)n1	·	·	14
SMILES	PTPN22 inh 2	PTPN22 act	Measles CPE
O=C(Nc1nc(-c2cccs2)cs1)c1cccc(S(=O)(=O)N2CCCCC2)c1	-1	4	32*
Cc1cc(C)n2ncnc2n1	-3	2	6
Cc1ccc(-n2nnnc2-c2cnc(N3CCCC3)nc2C(F)(F)F)cc1	13	-10	6
Cc1cc(N/C=C\c2nnnn2-c2ccc(F)cc2)no1	·	·	34*
CCN(CC)S(=O)(=O)c1cccc(-c2nnc(SCc3nnc(-c4ccccc4)o3)n2C)c1	3	-1	5
CCOc1ccc(/C(O)=C2/C(=O)C(=O)N(CC3CCCO3)C2c2ccco2)cc1 (stereo not given)	-6	0	26
Cc1ccc(C(=O)Cn2nnc(-c3ccccc3-n3cnnn3)n2)cc1	-12	9	22
CCOC(=O)Cn1c(S(=O)(=O)Cc2ccc(F)cc2)nc(-c2ccccc2)c1-c1ccccc1	13	-9	52*
O=C(O)c1ccc(S(=O)(=O)N2CCC(c3nc(-c4ccccc4Cl)no3)CC2)cc1	-3	2	7
COc1ccccc1C1=NOC(COC(=O)c2ccc3ccccc3n2)C1 (stereo not given)	-1	3	9
CCOc1ccc(/C=N/NC(=O)COc2ccccc2-c2ccccc2)cc1	1	4	3
Cc1nc(SCC(=O)Nc2ccc(Cl)cc2[N+](=O)[O-])nc(C)c1C	·	·	4
COc1cccc(Nc2ncnc3c2cnn3C)c1	8	-11	4
COc1ccc(-c2cn3cccnc3n2)cc1F	·	·	29*
CCn1c(SCC(=O)Nc2oc(-c3ccccc3)c(-c3ccccc3)c2C#N)nnc1-c1ccncc1	3	0	6
CCS(=O)(=O)c1nc2ccccc2n1Cc1ccccc1Cl	2	-4	17
O=C(CCC1COc2ccccc2O1)Nc1ccc(Cl)cn1 (stereo not given)	1	-2	6
CC1Cc2cc(-c3csc(NC(=O)Cc4cccs4)n3)ccc2N1S(C)(=O)=O (stereo not given)	1	-2	102*
O=C(CCCSc1nc2ccccc2[nH]1)NCc1ccccc1Cl	·	·	8
O=C(NNC(=O)C1CCN(S(=O)(=O)c2ccc(Cl)cc2)CC1)c1ccc(Cl)cc1	-7	8	10
N#Cc1cccc(NC(=O)CSc2ccc3c4c(cccc24)C(=O)c2ccccc2-3)c1	11	-9	5
CC(C)C(C)NC(=O)COc1ccc(-c2ccccc2)cc1 (stereo not given)	-1	3	18
O=C(CN1C(=O)COc2ccccc21)NCCCN1CCc2ccccc2C1	6	-8	27*
CC(C)C(NC(=O)COc1ccccc1)C(=O)O (stereo not given)	-29	27	44*
COc1ccc(C2C(C#N)=C(N)N(c3sc4c(c3C#N)CCCC4)C3=C2C(=O)CC(C)(C)C3)cc1OC (stereo not given)	26*	-27	1
SMILES	PTPN22 inh 2	PTPN22 act	Measles CPE
CCCCC(=O)Nc1ccc2oc(-c3ccncc3)nc2c1	11	-12	4
O=C(COc1ccc2ccccc2c1)NCCNC(=O)COc1ccc2ccccc2c1	6	-6	85*
COc1ccc(S(=O)(=O)N2CCC(C(=O)NCc3ccco3)CC2)cc1	2	-3	7
O=[N+]([O-])c1ccc(N2CCN(S(=O)(=O)c3ccc(Cl)cc3)CC2)cc1NCc1cccnc1	24*	-20	7
O=[N+]([O-])c1ccc(N2CCNCC2)c(S(=O)(=O)N2CCOCC2)c1	·	·	5
COc1ccc(NC(=O)Cn2c(-c3ccccc3)cn(-c3ccc(C)cc3)c2=O)cc1	-11	8	10
N#CC(C(=O)NCCc1ccccc1)c1nc2ccccc2nc1N1CCOCC1 (stereo not given)	6	-8	19
CCCNc1ncnc2c1cnn2-c1ccc(OC)cc1	-1	-1	9
CCCN1CNC(=S)N(c2cccc(C)c2C)C1	2	0	7
Cc1ccc(-c2cc(C)nc3ncnn23)cc1	-1	0	47*
Cn1c(Cn2c(=O)sc3ccccc32)nnc1SCc1cccc(F)c1	·	·	23
Cc1cccc(C(=O)NNC(=O)CCC(=O)Nc2cccc(Cl)c2C)c1	·	·	35*
O=C(C(c1ccccc1)c1ccccc1)N1CCC(c2nc(-c3ccccc3Cl)no2)CC1	16	-16	37*
CCCCCCCCC/C(=N\O)c1ccccn1	28*	-26	4
O=C1C(=O)N(O)C2CCCCC2N1O (stereo not given)	·	·	6
COc1ccc(C2CC(c3cc(OC)ccc3OC)n3nnnc3N2)cc1 (stereo not given)	13	-12	7
Cc1ccnc2nc(C(=O)NCc3cccs3)nn12	-15	15	3
COc1ccc(C(=O)Nc2nc(-c3cccs3)cs2)cc1	-1	-3	7
CC1CN(CC(O)COc2ccc(C(=O)c3ccccc3)cc2)CC(C)O1 (stereo not given)	-1	-1	5
